The term AC50 denotes the midpoint of the concentration-response curve, whichever way the signal moves.

SMILES strings stand for the structures. Results filed as inconclusive are left out. Active and inactive are the calls of the source. Rule for the calls, unless noted: active = hit-call score of the fitted dose curve at least 0.9, where 1 is the maximum; inactive = score below 0.9.

Experiment [1] is described as follows: UKN5_HCS_SBAD2_neurite_outgrowth: University of Konstanz (UKN) Leist Lab Neurite Outgrowth Assay in human iPSC-derived immature Dorsal Root Ganglia Neurons (UKN5) (AID 2284070). As to conditions: actives raise or lower the signal. The gist of the method:
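Neurite outgrowth is quantified as calcein-AM-labelled neurite area in human iPSC-derived peripheral neurons treated for 24 h, starting 1 h after plating in medium with CHIR99021 (1.5 uM), SU5402 (5 uM) and DAPT (5 uM).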

Experiment [2] in a line: UKN2_HCS_IMR90_neural_migration: University of Konstanz (UKN) Leist Lab Neural Crest Cell Migration Assay in human induced IMR90 Pluripotent Stem Cells (UKN2) (AID 2284204). As to conditions: actives raise or lower the signal. The gist of the method: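 Using a 96-well stopper format with PLO/laminin/fibronectin coating, neural crest cells from iPSC migrate in cytokine-supplemented N2-S medium; after 24 h, chemicals are applied for a further 24 h, then cells are imaged after dye staining.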

The nature of experiment [3]: IUF_NPC1b_proliferation_BrdU_72hr: Leibniz Research Institute for Environmental Medicine (IUF) 72-hour Neural Progenitor Cell Bromodeoxyuridine (BrdU) Proliferation Assay (NPC1b) (AID 2284207). The method, boiled down:
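Neural progenitor spheres of human fetal origin are treated for three days; BrdU added for the last 16 h is quantified by luminescence ELISA, with DMSO as baseline and EGF/FGF omission as positive control.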

Experiment [4] in a line: IUF_NPC1a_proliferation_area_72hr: Leibniz Research Institute for Environmental Medicine (IUF) 72-hour Neural Progenitor Cell Proliferation Area Assay (NPC1a) (AID 2284208). The gist of the method:
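Single 0.25–0.35 mm human fetal neural progenitor spheres in proliferation medium with EGF and FGF, exposed 72 h from plating without renewal at 37C, pH 7.2-7.6. Sphere area growth measured by automated phase-contrast imaging, relative to DMSO.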

The nature of experiment [5]: UKN4_HCS_LUHMES_cell_viability: Viability Assessment in the University of Konstanz (UKN) Leist Lab Neurite Outgrowth Assay in human LUHMES cells (UKN4) (AID 2284232). The gist of the method:
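Measured in replated, 2-day-differentiated LUHMES cells treated 24 h; stained 30 min with H-33342 and calcein-AM before high-content imaging.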

A short description of experiment [6]: UKN2_HCS_IMR90_cell_viability: Viability Assessment in the University of Konstanz (UKN) Leist Lab Neural Crest Cell Migration Assay in human induced IMR90 Pluripotent Stem Cells (UKN2) (AID 2284233).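 Note: viability of neural crest cells differentiated from IMR90 iPSC measured by calcein-AM fluorescence imaging; cells exposed to compound for 24 h after a 24 h migration phase.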 The gist of the method:
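cMINC format, iPSC-derived neural crest (IMR90); 24 h migration (EGF/FGF, N2-S), then 24 h toxicant. Calcein-AM/H-33342 stain 30 min; fluorescence intensity by HCS; DMSO-normalised, bidirectional fitting.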

Experiment [7] is described as follows: IUF_NPC2c_oligodendrocyte_migration_120hr: Leibniz Research Institute for Environmental Medicine (IUF) 120-hour Neural Progenitor Cell Migration Assay for Oligodendrocyte Migration (NPC2c) (AID 2284297).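 Note: O4-positive oligodendrocyte migration distance divided by radial glia migration distance.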 The method, boiled down:
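Human fetal neural progenitor spheres (0.3 mm) are plated on poly-D-lysine/laminin in N2 differentiation medium and exposed for 120 h, with half-medium renewal at day 3. Oligodendrocyte (O4+) migration distance comes from ICC imaging, normalised to radial glia migration.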

A short description of experiment [8]: IUF_NPC2a_radial_glia_migration_120hr: Leibniz Research Institute for Environmental Medicine (IUF) 120-hour Neural Progenitor Cell Migration Assay for Radial Glia Migration (NPC2a) (AID 2284298). The method, boiled down: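 Human fetal-cortex neural progenitor spheres (0.3 mm) plated on poly-D-lysine/laminin in N2 differentiation medium, exposed 120 h at 37C with half-medium renewal at day 3. Radial glia migration distance (um) measured from Hoechst-stained nuclei images; DMSO baseline.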

Experiment [9] can be described thus: IUF_NPC2a_radial_glia_migration_72hr: Leibniz Research Institute for Environmental Medicine (IUF) 72-hour Neural Progenitor Cell Migration Assay for Radial Glia Migration (NPC2a) (AID 2284299). The gist of the method: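 Spheres of human primary neural progenitors migrate on poly-D-lysine/laminin under compound exposure at 37C, 5% CO2. The 72 h radial glia migration distance comes from brightfield images, measured manually.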

A short description of experiment [10]: IUF_NPC2b_neuronal_migration_120hr: Leibniz Research Institute for Environmental Medicine (IUF) 120-hour Neural Progenitor Cell Migration Assay for Neuron Migration (NPC2b) (AID 2284300). The method, boiled down: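 0.3 mm hNPC spheres on poly-D-lysine/laminin in N2 differentiation medium exposed 120 h, half-medium refresh day 3; 7 concentrations, DMSO max 0.1%. Neuron (TUBB3) distance from sphere core by ICC imaging, normalised to radial glia migration.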

The nature of experiment [11]: IUF_NPC3_neuronal_differentiation_120hr: Leibniz Research Institute for Environmental Medicine (IUF) 120-hour Neuronal Differentiation Assay (NPC3) (AID 2284301). The gist of the method: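 Neuronal differentiation of primary human neural progenitors measured by high-content imaging: percent TUBB3+ of Hoechst+ nuclei within migrated area at 120 h, seven-point serial dilution plus solvent control, gain or loss relative to DMSO.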

Experiment [12] in a line: IUF_NPC4_neurite_length_120hr: Leibniz Research Institute for Environmental Medicine (IUF) 120-hour Neuronal Morphology Assay for Neurite Length (NPC4) (AID 2284302). The gist of the method: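 Neurons from differentiating human fetal neural progenitor spheres are scored for average neurite length after five days of compound exposure. Fitting uses DMSO as negative control.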

The nature of experiment [13]: IUF_NPC5_oligodendrocyte_differentiation_120hr: Leibniz Research Institute for Environmental Medicine (IUF) 120-hour Oligodendrocyte Differentiation Assay (NPC5) (AID 2284304; active = hit-call score of the fitted dose curve at least 0.9, where 1 is the maximum;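 note: primary human fetal neural progenitor spheres plated to migrate and differentiate; share of O4-positive cells among Hoechst nuclei found by CNN image analysis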). The gist of the method:
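Human fetal neural progenitor spheres (0.3 mm) plated on poly-D-lysine/laminin in N2 differentiation medium and exposed for 120 h at 7 concentrations, with half-medium renewal at day 3. O4-positive cells identified by CNN, expressed as percent of Hoechst nuclei.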

The nature of experiment [14]: IUF_NPC4_neurite_area_120hr: Leibniz Research Institute for Environmental Medicine (IUF) 120-hour Neuronal Morphology Assay for Neurite Area (NPC4) (AID 2284305; active = hit-call score of the fitted dose curve at least 0.9, where 1 is the maximum). The method, boiled down: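 Endpoint at 120 h: automated imaging of TUBB3/Hoechst-stained differentiating human neural progenitor spheres, neurite area per neuron from skeletonization. DMSO solvent control, not above 0.1%, set the baseline; medium was half-replaced on day 3.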

A short description of experiment [15]: IUF_NPC2-5_cytotoxicity_72hr: Cytotoxicity Assessment at 72 hours in the Leibniz Research Institute for Environmental Medicine (IUF) Neural Progenitor Cell Migration and Differentiation Assay for Cytotoxicity (NPC2-5) (AID 2284306; active = hit-call score of the fitted dose curve at least 0.9, where 1 is the maximum;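 note: LDH release into supernatant measured by resorufin fluorescence marking membrane damage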). The gist of the method: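 Primary human neural progenitor spheres migrate and differentiate on laminin. Compound is present from the start of differentiation, with DMSO kept at or below 0.1%. At 72 h, supernatant LDH is quantified fluorometrically, with values fitted in the positive direction.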

A short description of experiment [16]: IUF_NPC2-5_cytotoxicity_120hr: Cytotoxicity Assessment at 120 hours in the Leibniz Research Institute for Environmental Medicine (IUF) Neural Progenitor Cell Migration and Differentiation Assay (NPC2-5) (AID 2284307; active = hit-call score of the fitted dose curve at least 0.9, where 1 is the maximum). The gist of the method:
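Human fetal (GW 16-19) neural progenitor spheres (0.3 mm) plated on poly-D-lysine/laminin in N2 differentiation medium, exposed 120 h with half-medium renewal at day 3; 7 concentrations plus solvent control, DMSO ≤0.1%. LDH release in supernatant read by resorufin fluorescence.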

The nature of experiment [17]: IUF_NPC2-5_cell_number_120hr: Cell Number Assessment at 120 hours in the Leibniz Research Institute for Environmental Medicine (IUF) Neural Progenitor Cell Migration and Differentiation Assay (NPC2-5) (AID 2284308).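 Note: count of Hoechst-stained nuclei in migration zone around plated human neural progenitor spheres.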 The gist of the method:
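Human fetal neural progenitor spheres (0.3 mm) plated on poly-D-lysine/laminin in N2 differentiation medium, exposed five days across 7 concentrations with half-medium refresh at day 3. Hoechst-positive nuclei counted in migration area at 120 h, relative to DMSO.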

Experiment [18] is described as follows: IUF_NPC2-5_viability_120hr: Viability Assessment at 120 hours in the Leibniz Research Institute for Environmental Medicine (IUF) Neural Progenitor Cell Migration and Differentiation Assay (NPC2-5) (AID 2284312). The gist of the method:
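Human fetal (GW 16-19) neural progenitor spheres of 0.3 mm were plated on poly-D-lysine/laminin in N2 differentiation medium and exposed from day 0 for 120 h, with half-medium refresh at day 3. Viability was read as alamar blue resazurin-to-resorufin fluorescence against DMSO.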

Experiment [19] can be described thus: IUF_NPC1_cytotoxicity_72hr: Cytotoxicity Assessment at 72 hours in the Leibniz Research Institute for Environmental Medicine (IUF) Neural Progenitor Cell Proliferation Assay (NPC1) (AID 2284332; active = hit-call score of the fitted dose curve at least 0.9, where 1 is the maximum;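 note: rising LDH signal means more cytotoxicity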). The method, boiled down:
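Readout is fluorescence from LDH-dependent resazurin conversion, sampled from culture medium after compound contact lasting 72 h. Each well holds one 0.25-0.35 mm human progenitor sphere kept at 37C, 5% CO2 with EGF and FGF.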

Experiment [20] can be described thus: Tanguay_ZF_120hpf_MUSC: Oregon State University Tanguay Lab 120 Hour Post-fertilization zebrafish Assay for Muscle Malformation (AID 2284401). The gist of the method: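 Scored as a binary brightfield endpoint at 120 hpf, fitted versus DMSO. Single dechorionated wild-type (Tropical 5D) zebrafish embryos per well, statically exposed at 28C from 6 hpf onward with final DMSO 0.64%.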

A short description of experiment [21]: CCTE_Mundy_HCI_hNP1_Pro_ResponderAvgInten: CCTE's Proliferation Assay in human neuroprogenitor cells, Mundy Lab (AID 2284224; active = hit-call score of the fitted dose curve at least 0.9, where 1 is the maximum;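 note: human neural progenitor cells hNP1 derived from WA09 embryonic stem cells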). The gist of the method:
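Human neuroprogenitors (hNP1, WA09 lineage) receive test chemical after 40 to 44 hours of attachment. A four-hour BrdU pulse begins twenty hours later, followed by fixation and high content imaging; signal is referenced to DMSO controls.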

With `CC1(C)C(C=C(Cl)Cl)[C@H]1C(=O)O[C@H](C#N)c1cccc(Oc2ccccc2)c1` (some centres not stated), the compound was classed as inactive in experiment [1], in [2], in experiment [3], in [4], in experiment [5] and in [6]. The outcome in experiment [7], in experiment [8], in [9], in experiment [10], in experiment [11] and in experiment [12] was inactive. In addition, the result in experiment [14], in experiment [15], in experiment [16], in [17], in [18] and in experiment [19] was inactive. Moreover, the AC50 in experiment [13] is 1000 nM (active).
For the compound `O=C(O)C(F)(F)C(F)(F)C(F)(F)C(=O)O`, in experiment [20], the outcome was inactive.
Turning to `O=S(=O)(Cl)C(F)(F)C(F)(F)C(F)(F)C(F)(F)C(F)(F)C(F)(F)C(F)(F)C(F)(F)F`, in [20], the outcome was inactive.
Take `C[C@@]1(CO)[C@H](O)CC[C@@]2(C)[C@H]1CC[C@H]1C[C@@H]3C[C@@]12CC[C@]3(O)CO`: the compound was classed as inactive in experiment [21].
